Measurements reported in PubChem BioAssay AID588549 (Broad Institute, 2011).
Hit rate of the full screen: of about 360,000 compounds, about 780 (0.22%) were called active. The sample holds actives, similar compounds and a random draw of the others, so the mix is not that of the screen. Unmarked numbers belong to inactive results. Rule as the data show it: active = inhibition above about 8.5% (passing the limit was not always enough); inconclusive = no clear call, values can overlap the other calls.

Test system: Mycobacterium tuberculosis FadD28 fatty-acid-AMP ligase
Experiment: inhibitors of FadD28 bisubstrate probe binding, primary screen, biochemical, fluorescence polarization, single point (AID 588549)
Conditions: at 12.5 µM, stronger effect = higher value

Compound	inhibition
CC(C)CCN1NC2(CCC(C)CC2)NC1=S (stereo not given)	-3.86%
Cc1sc2ncnc(SCC(=O)NC3CCS(=O)(=O)C3)c2c1C (stereo not given)	-1.04%
CC1CCCC(C)N1C(=O)COC(=O)COc1ccccc1C#N (stereo not given)	-1.75%
COc1ccc(CCNC(=S)NC(=O)/C=C/c2ccc(C)cc2)cc1OC	-0.381%
CCCC1C(c2ccccc2)C(C#N)(C#N)C2(C#N)CC1(N)NC2=O (stereo not given)	-0.503%
O=[N+]([O-])c1cc(Cl)cc(/C=N/NC(=S)Nc2cc(S(=O)(=O)N3CCOCC3)ccc2Cl)c1O	22.5% (active)
CCC(C)C(CO)NC(=O)/C=C/[C@H]1O[C@@H](n2cnc3c(NC(=O)c4ccccc4)ncnc32)[C@H](O)[C@@H]1O (stereo not given in full)	-0.392%
CC1CCN(C(=O)c2cc3nc(C4CC4)cc(C(F)(F)F)n3n2)CC1	-2.25%
O=S(=O)(c1ccc(SCc2ccc(Br)cc2)nc1)N1CCOCC1	-1.66%
CC(=O)N1CCN(S(=O)(=O)c2ccc(C)c([N+](=O)[O-])c2)C1C(C)C (stereo not given)	-3.8%
COc1cccc(/C=C2\SC(=N)N(c3ccc(F)cc3)C2=O)c1	-2.96%
CC1=CC2=NC(=O)CC(C)(C(=O)N(CC(=O)NC(C)(C)C)Cc3ccccc3)N2C=C1 (stereo not given)	0.336%
C=CCN(CC=C)CCOc1ccccc1[N+](=O)[O-]	0.271%
O=C(O)c1ccc(N/N=C/c2cn(-c3ccccc3)nc2-c2cccs2)cc1	23.7% (active)
CCN(CC)C(CNC(=O)CSc1nnnn1-c1cccc(F)c1)c1ccco1 (stereo not given)	-0.979%
CC(=O)Nc1cccc(/C(C)=N/NC(=O)c2c(-c3ccccc3Cl)noc2C)c1	-2.25%
CC(C)(O)C#Cc1ccc(CNC[C@H]2O[C@@H](n3cnc4c(=O)[nH]c(N)nc43)[C@H](O)[C@@H]2O)s1	-0.925%
COC(=O)CCCCC1=CCC2C(=O)C=C(O)C2C1 (stereo not given)	-1.93%
COC(=O)c1ccc(CSc2nnc(NC(C)C)s2)cc1	-3.65%
CCS(=O)(=O)Nc1ccc(C2=NN(S(=O)(=O)c3ccc(F)cc3)C(c3ccco3)C2)cc1 (stereo not given)	-3.77%
COc1cccc(OCC(O)CNC(=O)c2oc3c(C)c(C)ccc3c2C)c1 (stereo not given)	-2.55%
O=C(Nc1cccc(-c2cccc(Cl)c2)c1)C1CCN(C2CCC2)CC1	-25.6%

Compound	inhibition
Cc1nnc(Nc2ccccc2F)s1	-1.11%
CCCC(=O)Nc1ccc2c(c1)nc1n2CCSC1	-0.77%
Nc1cc(C(=O)N2CCN(c3ccccc3Cl)CC2)ccc1N1CC2CC(C1)c1cccc(=O)n1C2 (stereo not given)	0.263%
COc1ccccc1OCCC(=O)OCC(=O)NCc1ccccc1	-1.13%
CC1CC(C)CN(C(=O)COC(=O)c2ccc3ncsc3c2)C1 (stereo not given)	-1.75%
O=C(C1Cc2ccccc2CN1C(=O)c1ccco1)N1CCN(c2ccccc2)CC1 (stereo not given)	-0.0045%
CCOC(=O)C(CC)/C(C)=N\NC(=O)c1cccc(C)c1 (stereo not given)	-0.964%
COc1cc(/C=C2/C(=O)NN(c3cccc(Cl)c3)C2=O)cc(Br)c1O	14.2% (active)
CC/C(=N\NC(=O)c1ccccc1Cl)c1ccc(Br)s1	-2.73%
O=C(Cn1nnc(-c2ccccc2)n1)N/N=C/c1ccc(-c2ccc(Cl)cc2)o1	-1.53%
COc1ccc(C(=O)Nc2ccnn2C2CCN(Cc3ccncc3)CC2)cc1	-2.54%
CC[C@]1(C(=O)OC)[C@H]2C(=O)N(Cc3ccccc3)C(=O)[C@H]2[C@H]2CN=C(SCc3ccc(C#N)cc3)N21	-7.96%
COc1cc2c(C(=O)O)c(C)n(C)c2c2ccccc12	2.25%
CCCCn1c(N)c(N2CCOCC2)c(=O)n(CC(=O)NCCc2ccccc2)c1=O	0%
COC(=O)c1ccc(CNC(=O)c2ccc(S(=O)(=O)N3CCCCCC3)cc2)cc1	1.15%
CCCn1c(=S)[nH]c2ccc(C(F)(F)F)cc21	-2.34%
CSc1ccc(CN2CCC2(C)C(=O)Nc2ccc(C)c(O)c2)cc1 (stereo not given)	-2.96%
COCCNC(=O)Nc1ccc2nc(-c3ccco3)c(-c3ccco3)nc2c1	20.8% (active)
Nc1ncc(CN2CCCC(C(=O)Nc3ccc(-c4ccco4)cc3)C2)cn1 (stereo not given)	-5.68%
Cc1c(C(=O)CN2CCOCC2)[nH]c2ccccc12	-2.15%
COc1ccc(C(=O)NCc2ccc(Cl)cc2)cc1S(=O)(=O)N1CCCC1	39.8% (active)
Oc1c(Cl)cc(Cl)c(Cl)c1Cc1c(O)c(Cl)cc(Cl)c1Cl	65.8% (active)

Compound	inhibition
COCCN(CCOC)c1nc(N)c2c(N)nc3c(c2c1C#N)CC(=O)N3Cc1ccc(Cl)cc1	39.6% (active)
C[C@H]([C@@H](O)[C@@H](O)[C@@H](C)C(C)(C)C)[C@H]1CC[C@H]2C3CC[C@H]4C[C@H](OS(=O)(=O)O)[C@@H](OS(=O)(=O)O)C[C@]4(C)[C@H]3CC[C@]12C (stereo not given in full)	-4.53%
COCCN1Cc2cccc(C(=O)Nc3ccccc3OC)c2C1=O	-3.48%
COc1cc(C(O)c2nc(-c3cnn(C)c3)cs2)ccc1F (stereo not given)	-2.58%
O=C(Nc1cc(=O)[nH]c2ncnn12)c1ccccc1Cl	0.264%
CC1CCCCC1NC(=O)c1cc(=O)[nH]c2ccccc12 (stereo not given)	-0.133%
CC12CCC(=O)N1C(C(=O)Nc1ccc(F)c(F)c1F)CS2 (stereo not given)	-2.85%
O=[N+]([O-])c1ccc(C=Nc2ccc(Cl)cc2Cl)s1	-1.01%
Cn1c(=O)n(CCc2ccccc2)c(=O)c2c1nc1n2CCCN1c1ccccc1	-3.89%
CCOc1ccc(CN(C)C(=O)c2ccc(=O)[nH]c2)cc1	-0.407%
CC1CCN(c2ccc(C(=O)Nc3nnc(C4CC4)s3)cc2[N+](=O)[O-])CC1	-1.32%
COc1cccc(C(=O)N/N=C(\C)c2cccc(NC(=O)c3ccc(F)cc3)c2)c1OC	-4.93%
COC(=O)[C@H](C(C)C)n1c(C)c(C(C)=O)c(C(C)=O)c1C	-1.13%
O=C1NC(=O)N(c2ccccc2)C(=O)/C1=C/c1ccc([N+](=O)[O-])s1	25.4% (active)
COc1cc(CCC(=O)N2CCN(c3ccccc3Cl)CC2)cc(OC)c1OC	67.4% (active)
COc1ccc(C(=O)NCC2CCCCC2)cc1S(=O)(=O)N1CCCC1	-0.215%
CC(C(=O)Nc1ccc(F)c(F)c1F)N1CCCCCC1 (stereo not given)	-6.4%
COc1cc(CNCc2ccc(OC)c3ccccc23)cc(OC)c1OC	-0.377%
COC(=O)C1(C)CC1(c1ccccc1)c1ccccc1 (stereo not given)	-0.161%
CCOc1c(Br)cc(/C=C2\C(=O)N(CCC#N)N=C2C)cc1OC	-4.34%
O=C(OCC(=O)N1CCN(c2ccccc2)CC1)c1ccc([N+](=O)[O-])s1	0.124%
COCCNC(=O)CCCn1c(=O)c2ccccc2n(Cc2cccc([N+](=O)[O-])c2)c1=O	-2.03%

Compound	inhibition
COc1ccc(C(=O)NCc2ccc(C)cc2)cc1S(=O)(=O)N1CCCC1	28% (active)
CCN(CC(=O)NCc1ccc(F)cc1)S(=O)(=O)c1ccc(Cl)s1	-3.08%
O=C1Nc2cc(Cl)c(Cl)cc2N(O)N1c1cc(Cl)cc(Cl)c1	-1.95%
Cc1ccc(C(c2sc3nc(C)nn3c2O)N2CCN(c3ccc(F)cc3)CC2)cc1 (stereo not given)	-3.79%
COCCNC(=O)c1ccc2nc(Cc3ccc(OC)c(OC)c3)oc2c1	-2.89%
COC(=O)c1cc(Oc2ccc(S(=O)(=O)N3CCOCC3)cc2[N+](=O)[O-])cc(C(=O)OC)c1	0.28%
O=C(O)C(c1ccccc1)N1C(=O)/C(=C\c2ccc(-c3cccc(Cl)c3)o2)SC1=S (stereo not given)	13% (active)
COc1cccc(C(=O)Oc2cc(C)[nH]c(=O)c2[N+](=O)[O-])c1	-0.419%
CCN1CC(CN(C)Cc2nc(-c3ccc(Cl)cc3)no2)CC1=O (stereo not given)	-0.366%
O=c1/c(=C/c2ccc(CNS(=O)(=O)c3ccccc3)o2)sc2n1CCN=2	-4.15%
Cc1ccc(N2CCN(S(=O)(=O)N(C)C)CC2)cc1Cl	0.0335%
CCc1nc2c(OCCOc3ccccc3)cccn2c1N(C)C(=O)c1cccs1	-4.76%
COc1cc(CCC(=O)Nc2ccncc2Cl)cc(OC)c1OC	-0.965%
COc1ccc(Cl)cc1NC(=O)CN(C)C(=O)c1cn(-c2ccccc2)nc1-c1cccs1	-1.26%
OCc1ccc(-c2ccccc2)c(-c2ccccc2)c1	-0.325%
COc1c(C)cc(C(=O)C2CCCN(S(=O)(=O)c3c(C)noc3C)C2)cc1C (stereo not given)	-0.846%
OC(CNC1CCCC1)COc1ccc(F)cc1 (stereo not given)	-4.58%
COc1cccc(N2C(=O)NC(=O)/C(=C\c3ccc([N+](=O)[O-])s3)C2=O)c1	16.4% (active)
Cc1nn(Cc2ccccc2)c(C)c1C(=O)N1CCN(CC(=O)Nc2ccccc2Cl)CC1	-3.56%
